Legend:
[1] = test system: Sporothrix brasiliensis CBS 133006; assay: growth inhibition relative to untreated control; higher = more growth inhibition (more antifungal activity), active = 80 or more; extreme values may be limits of the assay; settings: 1 µM; 48 h
In short: (§1)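 Library compounds at a final 1 μM were incubated with yeast-form cells of the reference isolates (1 x 10^5 CFU/ml) for 48 h at 35°C in 5% CO2. Growth was judged by inverted light microscopy and measured spectrophotometrically in quadruplicate runs. Values give percent growth inhibition relative to untreated cells.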

[2] = test system: Sporothrix schenckii ATCC 32286; assay: as above; settings: 1 µM; 48 h
In short: as §1

SMILES | growth inhibition [1] | growth inhibition [2]
CO[C@@H]1CN(c2ccc(C#CC3(O)CN4CCC3CC4)c(Cc3ccccc3)n2)C[C@H]1O (stereo partly drawn) | 9.75% (inactive) | 5.5% (inactive)
CO/N=C(\C(=O)OC)c1ccccc1CO/N=C(\C)c1cccc(C(F)(F)F)c1 | 96.8% (active) | 40% (inactive)
Cc1cc(C2=NOC(c3cc(Cl)c(F)c(Cl)c3)(C(F)(F)F)C2)ccc1C(=O)NCc1ccc2c(c1)C(C)(C)OB2O (stereo not drawn) | 14.5% (inactive) | 18.2% (inactive)
Nc1c2c(nc3sc4c(c13)CCCC4)CCCC2 | 6.75% (inactive) | 17% (inactive)
O=C1O[C@@H](COc2ccon2)CN1c1cc(F)c(C2=CCN(Cc3ccccc3)CC2)c(F)c1 | 2% (inactive) | 0% (inactive)
CC(C)(C)C(O)C(Oc1ccc(-c2ccccc2)cc1)n1cncn1 (stereo not drawn) | 67.5% (inactive) | 61.8% (inactive)
CC1COC(Cn2cncn2)(c2ccc(Oc3ccc(Cl)cc3)cc2Cl)O1 (stereo not drawn) | 97% (active) | 70.2% (inactive)
CO/C=C(/C(=O)OC)c1ccccc1Oc1cc(Oc2ccccc2C#N)ncn1 | 95.5% (active) | 27.5% (inactive)
Cc1cccc(C(=O)Nc2ccnc(N(C)C3CCN(CC(C)C)CC3)c2)c1 | 5.5% (inactive) | 9% (inactive)
O=C1O[C@@H](CO)CN1c1cc(F)c(C2=CCN(Cc3ccccc3)CC2)c(F)c1 | 6.75% (inactive) | 0.5% (inactive)
CC1(C)OB(O)c2ccc(C3=NOC(c4cc(Cl)c(F)c(Cl)c4)(C(F)(F)F)C3)cc21 (stereo not drawn) | 0.5% (inactive) | 18% (inactive)
CCc1nn(C)c(C(=O)NCc2ccc(Oc3ccc(C)cc3)cc2)c1Cl | 93.2% (active) | 96.5% (active)
Cc1nn(Cc2ccccc2)c(Cl)c1C(=O)NC1CCCCCC1 | 21.5% (inactive) | 3% (inactive)
Cc1nn(C)c(C)c1NS(=O)(=O)c1c(Cl)cc(-c2ccnc(N3CCNCC3)c2)cc1Cl | 15.2% (inactive) | 17.5% (inactive)
